molecular target: pT7_6His-AlfaTag-HOXD13 (human, UniProt P35453 263-343); assay: PADIT-seq; details: dsDNA, one strand shown
Sequence (P35453 263-343): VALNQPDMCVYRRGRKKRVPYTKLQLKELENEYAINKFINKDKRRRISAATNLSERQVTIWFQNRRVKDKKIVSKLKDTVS

How did the binding signal turn out when “CTCGAGGATATCAAGATCTGGCCTCGGCATTGTAAAAGGAACCTCTAGCTAGCCGACTCACTATAGGGATAATCGCCCTGAGCAAAGACC” was run?
Its binding signal is 2.55 ± 0.0888 log2FC.

Which binding signal does the source give for “CTCGAGGATATCAAGATCTGGCCTCGGCATTTTACATGGAACCTCTAGCTAGCCGACTCACTATAGGGATAATCGCCCTGAGCAAAGACC” here?
Its binding signal is 2.14 ± 0.0807 log2FC.

“CTCGAGGATATCAAGATCTGGCCTCGGCATTTTAGTTGGAACCTCTAGCTAGCCGACTCACTATAGGGATAATCGCCCTGAGCAAAGACC” was tested. Which binding signal did it give?
Its binding signal is 0.276 ± 0.112 log2FC.
